Results taken from PubChem BioAssay (NCATS).
Several values for one entry are separate records, joined by “and”; a condition that tells them apart may be missing. Equal values may be shown once. Inconclusive results are not listed. Some compounds were tested as several samples or in several runs, with calls that do not always agree. Values without a mark were called inactive. Activity calls are given as the source filed them. Calls follow the shape of the dose curve; as a rule, active = well fitted activation curve with a large enough effect in the signal ratio (not every such curve was filed as active); inconclusive = small, poorly fitted or top-dose-only effect, or a change in a side signal; inactive = flat fitted curve, though single readings scatter; the % refers to the signal ratio.

assay: qHTS assay for small molecule activators of the p53 signaling pathway (AID 651743); settings: HCT-116 p53RE-bla, beta-lactamase FRET ratio, 16 h; activation: hits give high values; as to activation: series mostly up to about 92 µM; % of control where 0% means no effect
Text: National Center for Advancing Translational Sciences [NCATS] NIH Chemical Genomics Center [NCGC] U.S. Environmental Protection Agency [EPA] National Institutes of Environmental Health Sciences [NIEHS] National Toxicology Program [NTP] Assay Overview: p53, a tumor suppressor protein, is activated following cellular insult, including DNA damage and other cellular stresses. The activation of p53 regulates cell fate by inducing DNA repair, cell cycle arrest, apoptosis, or cellular senescence. The activation of p53, therefore, is a good indicator of DNA damage and other cellular stresses. The CellSensor p53RE-bla HCT-116 cell line (Invitrogen) contains a stably integrated beta-lactamase reporter gene under control of the p53 response elements. The activation of the report gene under culture conditions can be detected by fluorescence intensity. This cell line can be used to screen chemicals in a 1536-well plate format and to identify agonists that activate p53 signaling pathway.
Assay Protocol Summary: The p53RE-bla cells were dispensed at 4,000 cells/5 ul/well in 1536-well black wall/clear bottom plates using a Multidrop dispenser. After the assay plates were incubated at a 37 C/5% CO2 incubator for 5 hours, 23 nL of compounds dissolved in DMSO, positive controls or DMSO only was transferred to the assay plate by a pin tool. The plates were incubated at 37 C for 16 hours. After 1 uL of LiveBLAzer B/G FRET substrate was added using a Flying Reagent Dispenser, the plates were incubated at room temperature for 2 hours, and fluorescence intensity was measured by an Envision plate reader.
Potency is read from the fitted curve at half-maximal effect.

In the case of `COc1ccc([N+](=O)[O-])cc1N`, the activation is reported as -2.91% and -2.52%.
With `CN(C)c1ccc(Cc2ccc(N(C)C)cc2)cc1` the activation was 6.8% and -1.08%.
With `CCCC(=O)OC(=O)CCC` the activation was 0.746% and 0.239%.
With `O=C(OCc1ccccc1)c1ccccc1O` the activation was 1.07% and -2.52%.
In the case of `O=[N+]([O-])c1cc(N(CCO)CCO)ccc1NCCO`, the activation is reported as -5.39% and -4.71%.
For `CCCCC(CC)COC(=O)COc1ccc(Cl)cc1Cl` (stereo not given), the activation was -1.29% and -1.26%.
With `c1ccc2c(c1)ccc1ccccc12` the activation was -2.61% and 2.1%.
With `O=C(O)c1ccc([N+](=O)[O-])cc1` the activation was -2.78% and 0.222%.

Going from `NC(=O)c1ccc([N+](=O)[O-])cc1` to `O=C(O)c1cc(N=Nc2ccc([N+](=O)[O-])cc2)ccc1O`, the activation falls from -4.76% to -5.24%.

First: CCNC(=S)NCC
Second: C=CC(=O)CC
The activation of the first is higher: -0.196% for the first, -1.3% for the second.

Compared with `CCCCC(CC)COP(=O)(OCC(CC)CCCC)OCC(CC)CCCC` (stereo not given), `CCCCC(CC)COCCCN` (stereo not given) is higher in activation: -6.02% for the first, -2.34% for the second.

First: Brc1ccc(-c2ccccc2)cc1
Second: O=[N+]([O-])c1ccccc1Nc1ccccc1
The activation of the first is higher: -2.65% for the first, -4.76% for the second.

Going from `Cc1c(C(=O)O)c(O)cc2c1C(=O)c1c(O)c([C@H]3O[C@H](CO)[C@@H](O)[C@H](O)[C@H]3O)c(O)c(O)c1C2=O` to `Nc1cc(C(=O)O)c(O)c(S(=O)(=O)O)c1`, the activation falls from 0.0222% to -4.77%.

Compared with `Cc1ccc(O)c(N)c1`, `COc1ccc(C)cc1N` is lower in activation: 2.36% for the first, -5.11% for the second.

Going from `CCCCCCc1ccc(-c2ccc(C#N)cc2)cc1` to `CCc1ccc(C(c2ccc(CC)cc2)C(Cl)Cl)cc1`, the activation falls from 1.83% to -0.867%.

Going from `CCCCCCN` to `C=CC(C)(O)CCCC(C)CCCC(C)CCCC(C)C` (stereo not given), the activation falls from -1.84% to -2.56%.

Going from `CC(=O)c1ccc(Cl)c(Cl)c1Cl` to `Oc1c(Cl)cc(Cl)c(Cl)c1Cl`, the activation rises from -1.64% to 2.74%.

Compared with `CC(/C=C/C=C(C)/C=C/C(=O)O)=C\C=C\C=C(C)\C=C\C=C(C)\C=C\C(=O)O`, `O=CC(=O)c1ccccc1` is higher in activation: -5.5% for the first, -5.31% for the second.

Going from `Cc1ccc(N)cc1[N+](=O)[O-]` to `Nc1ccc(N)c(Cl)c1`, the activation rises from -0.0251% to 1.03%.

Compared with `c1c[nH]cn1`, `CCOc1ccc2nc(N)sc2c1` is lower in activation: -1.43% for the first, -1.71% for the second.

Going from `c1cc2c3c(c1)ccc1cccc(c13)C2` to `c1ccc(CSCc2ccccc2)cc1`, the activation rises from -4.21% to -0.938%.

Compared with `C[C@@H]1CC2(OC(O)[C@]3(C)O[C@H]23)O[C@H]2C[C@@]3(C)[C@@H]4CC[C@H]5C(C)(C)C(O[C@@H]6OC[C@@H](O)[C@H](O)[C@H]6O)CC[C@@]56C[C@@]46CC[C@]3(C)[C@@H]12` (stereo not given in full), `Cc1ccccc1OCC1CO1` (stereo not given) is higher in activation: -3.37% for the first, -0.32% for the second.

With `CC(C)S` the activation was -1.26%.

In the case of `CCN(CC)c1ccc2c(C)cc(=O)oc2c1`, the Potency is reported as 39.8 µM (active).
With `Oc1c(Cl)cc(Cl)c(Cl)c1Cl` the Potency was 44.7 µM (active).
With `Nc1cnn([C@@H]2O[C@H](CO)[C@@H](O)[C@H]2O)c(=O)n1` the Potency was 0.794 µM (active).
